Sampled rows, rich in hits. Any-hit rate of the full collection: about 8%.
SARS PLP yeast: inhibitors of SARS-CoV papain-like protease in yeast; S. cerevisiae expressing SARS-CoV PLpro, growth rescue; Potency, µM (highest dose often 32.9 µM), for the others: at the highest dose activity, positive = growth rescue, usual class: activators; hit rate 0.19% among 330,000; calls by dose curve; also: potency is read from the fitted curve at half-maximal effect; 0% is about no effect; nearly all actives have a fitted effect of over 55% in size
HCMV antiviral: human cytomegalovirus inhibition; HFF cells, HCMV-luciferase reporter, 72 h; hits give low values; activity change, negative = inhibition, % at 57.5 µM; hit rate 4.5% among 410,000; AID 1259415; in the data active = activity change below about -60%; inconclusive = no clear call, values can overlap the other calls; inactive = above about -39%; also: % is scaled to controls: 0 for no effect and ±100 for the full control effect
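Luciferase read-out from HCMV-luciferase-infected HFFs (MOI 1 PFU/cell) 72 h post infection at 37C; compounds added after 16 h cell attachment; activity normalized between buffer-only basal and Salinomycin (10uM) inhibitor controls.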
LASV entry inh: inhibitors of Lassa virus binding or cell entry | Lassa virus pseudotype entry inhibition, cell reporter | Potency, µM (top dose mostly 37.9 µM), without a hit: top-dose activity change, negative = inhibition, hits mostly inhibitors | hit rate 1.2% among 300,000; calls by dose curve; tested in HEK293 cells; also: potency is read from the fitted curve at half-maximal effect; % is scaled to controls: 0 for no effect and ±100 for the full control effect; nearly all actives have a fitted effect of over 50% in size
FMDV inh: foot and mouth disease virus antiviral activity | FMDV antiviral cell-based qHTS | Potency, µM (series often up to 57.9 µM), for inactives: at the top dose activity change, negative = inhibition, most hits filed as inhibitors | hit rate 1.2% among 410,000 | AID 1159524; calls by dose curve; tested in HEK293T cells; also: read-out not given here; potency is read from the fitted curve at half-maximal effect; % is scaled to controls: 0 for no effect and ±100 for the full control effect; nearly all actives have a fitted effect of over 45% in size
MARV entry inh: Marburg virus entry inhibition; AID 540276; Potency, µM (top dose mostly 37.8 µM), for the others: at the highest dose activity change, negative = inhibition, most hits filed as inhibitors; Marburg virus pseudotyped entry inhibition, cell reporter; hit rate 1.8% among 300,000; calls by dose curve; tested in HEK293 cells; also: potency is read from the fitted curve at half-maximal effect; % is scaled to controls: 0 for no effect and ±100 for the full control effect
HCV inhibitor: blocks hepatitis C virus | AID 651820 | hit rate 3.4% among 340,000 | Potency, µM (highest dose often 41.8 µM), for the others: top-dose activity change, negative = inhibition, usual class: inhibitors | Huh7.5.1 HCVcc-Cre infection, luciferase reporter, 44 h; active = well fitted inhibition curve with a large enough effect; inconclusive = small, poorly fitted or top-dose-only effect, or another doubt; inactive = no such curve, though single readings can be large or run the other way; also: potency is read from the fitted curve at half-maximal effect; % is scaled to controls: 0 for no effect and ±100 for the full control effect
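Seed cells (1,000/well) for 4 h; treat with compound and infect with HCVcc-Cre, moi about 0.5. Incubate 44 h, then detect luciferase activity.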
* hit, by the source's call; ? = inconclusive; · = not tested or not shown; [ ] = remark or other dose.

SMILES	SARS PLP yeast	HCMV antiviral	LASV entry inh	FMDV inh	MARV entry inh	HCV inhibitor
CCOC(=O)C1CCC(CN(Cc2cccc(Br)c2)S(=O)(=O)c2ccc(Cl)cc2)CC1 (stereo not given)	·	3.4	-17.5%[46.1 µM]	-0.9%	·	·
CC(C)n1cc(/C=C/c2cc[n+](C)cc2)c2ccccc21	0.9%	-95.3*	?	?	2.51µM*	31.6µM*
CN1c2ccccc2Oc2c(c(=O)n(C)c(=O)n2C)C1c1cccc([N+](=O)[O-])c1 (stereo not given)	2.2%	1.0	-27.1%	-28.9%	?	3.55µM*
CCOC(=O)N1CCC(NC(=O)c2cc(COc3ccccc3SC)on2)CC1	3.8%	-38.8	-28.1%	0.0%	-20.2%	15.8µM*
O=C(NCCN1CCOCC1)c1cc2ccccc2o1	-2.0%	-6.6	10.3%	14.3%	14.0%[46.1 µM]	12.4%
COc1ccc(N2C(=O)C3C(C2=O)C(C(=O)c2ccc(Cl)cc2)N2CCCC32)cc1 (stereo not given)	1.1%	-60.1*	7.9%	?	?	4.5%
COc1ccc(Cl)cc1C1CC(=O)Nc2cc3c(cc21)OCCO3 (stereo not given)	·	-92.1*	-34.6%[46.1 µM]	-0.9%	?	·
Cc1ccc(/C=N/Nc2ccc3ccccc3n2)o1	-2.6%	-79.0*	5.01µM*	-17.0%	1.26µM*	-29.7%
CN1C[C@H](C(=O)N[C@@]2(C)O[C@@]3(O)C4CCCN4C(=O)C(Cc4ccccc4)N3C2=O)C[C@H]2c3cccc4[nH]cc(c34)C[C@H]21 (stereo not given in full)	·	·	·	8.6%	·	·
Cc1cccc(C)c1NC(=O)Cn1cnc2c(=O)n(C)c(=O)n(C)c21	0.9%	56.0	-5.1%	-17.3%	14.4%	-2.8%
Cc1ccc(S(=O)(=O)Nc2c(C)n(C)n(-c3ccccc3)c2=O)cc1C(=O)NCc1ccco1	·	-26.8	?	-11.7%	?	31.6µM*
O=[N+]([O-])c1cccc(S(=O)(=O)NCc2ccncc2)c1	-1.1%	?	-12.0%	?	-3.8%[46.1 µM]	12.6µM*
CN(C)c1ccc(/C=N/NC(=O)c2ccc(Cl)cc2)cc1	3.5%	?	-26.3%	·	-13.6%	-9.4%
OC1CCN(Cc2ccc3c(c2)CN(Cc2ccc(Oc4ncccn4)cc2)CCO3)CC1	·	·	·	-5.5%	·	·
COc1ccc2[nH]c3c(N4CCc5ccccc5C4)ncnc3c2c1	-18.6%	-87.6*	?	25.1µM*	0.708µM*	?
COC1=C[C@H](C(=O)NCc2ccc(Br)cc2)[C@H](C)[C@@H](c2ccccc2)CC1=O	·	·	·	·	-6.3%[14.2 µM]	·
CCC1CN(CCNC(=O)c2ccnc(Cl)c2)Cc2cc(OC)ccc2O1 (stereo not given)	·	·	·	66.4%	·	·
CCCCCCC(C)(C)c1ccc([C@@H]2C[C@H](O)CC[C@@H]2CCCO)c(O)c1	·	·	·	?	13µM*	·
COc1ccc(Nc2nc(-c3sc(N)nc3C)cs2)cc1	-1.5%	138.6	1.2%	-14.1%	21.4%	?
CC(C)(C)OC(=O)N1CCC[C@H]1c1nnc(SCc2ccc(Cl)cc2Cl)o1	·	9.3	?	39.8µM*	8.91µM*	?
C=C(C)C(=O)Oc1ccc(N=Nc2ccc(C)cc2)ccc1=O	·	-0.2	?	?	?	11.2µM*
Cc1c(C(=O)O)nnn1-c1ccccc1	-2.6%	-5.1	13.3%	0.0%	9.8%	11.9%
COc1ccnc(Oc2cccc(C(F)(F)F)c2)c1C(=O)N/C=N/OCc1ccccc1F	-0.5%	-11.1	?	?	?	11.2µM*
Cc1ccc(/C=C/c2nc3ccccc3c(=O)[nH]2)cc1	-0.6%	46.8	·	15.8µM*	·	11.8%
COc1ccc([N+](=O)[O-])cc1NC(=O)c1cccs1	-1.6%	?	-2.1%[46.1 µM]	-1.9%	1.4%[46.1 µM]	11.2µM*
SMILES	SARS PLP yeast	HCMV antiviral	LASV entry inh	FMDV inh	MARV entry inh	HCV inhibitor
C=CCNC(=S)NN=C1CCCCCCC1	-1.2%	-112.7*	1.1%[46.1 µM]	12.2%	20.0%[46.1 µM]	4.1%
O=C(Nc1ccc(N2CCC(c3ccccc3)C2)c(C(=O)O)c1)c1ccc(Cl)cc1 (stereo not given)	·	-2.9	-22.7%[46.1 µM]	-5.7%	·	·
CCC(C)NCCCOc1ccc(Cl)cc1C(C)(C)C (stereo not given)	1.1%	-10.1	8.2%	-1.8%	?	-26.0%
COc1ccc(-c2oc3ccccc3c(=O)c2OC(=O)c2ccc(C)cc2)cc1	-5.2%	-74.6*	4.9%	15.6%	-18.2%	9.6%
Cc1ccc(NC(=O)C2C3CCCCC32)cc1[N+](=O)[O-] (stereo not given)	-5.6%	-19.4	·	49.3%	·	-8.6%
Cc1ccc(S(=O)(=O)CCC(=O)c2ccc(F)cc2)cc1	-1.7%	-6.2	16.3%[46.1 µM]	?	?	14.2%

Screening data deposited in PubChem by National Center for Advancing Translational Sciences (NCATS).
